# Where “and” joins values, the source holds several entries; their conditions need not be identical. Equal entries are not always repeated. Screen size: about 5,500 compounds; about 2,000 (36%) were called active. Inconclusive results (about 18%) are left out. The list shows a part of the results. Unmarked numbers belong to inactive results. Rule as the data show it: active = normalized growth mostly below about 0.91 (no sharp cut-off); inconclusive = no clear call, values can overlap the other calls; inactive = mostly above about 0.92.
# Experiment: chemical genetic growth profiling, strain panel (AID 1159580);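 also: tested at 20 µM; growth read once vehicle control cultures reached saturation at 30 °C; 1 = growth at the plate median or of vehicle wells; lower values mean less growth of the strain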
# Details: S. cerevisiae deletion strains, growth OD
structure (smiles),measurement,setting,value
Oc1cc2c(cc1O)C1c3ccc(O)c(O)c3OCC1(O)C2 (centres undefined),normalized growth,"locus YAL021C, strain ccr4, stronger effect = lower value",1
same,normalized growth,"locus YAL030W, strain snc1, stronger effect = lower value",1.01
same,normalized growth,"locus YBL061C, strain skt5, stronger effect = lower value",0.993
same,normalized growth,"locus YBR009C, strain hhf1, stronger effect = lower value",1
same,normalized growth,"locus YBR021W, strain FUR4, stronger effect = lower value",1.01
same,normalized growth,"locus YBR023C, strain chs3, stronger effect = lower value",0.995
same,normalized growth,"locus YBR171W, strain sec66, stronger effect = lower value",1.01
same,normalized growth,"locus YBR229C, strain ROT2, stronger effect = lower value",1
same,normalized growth,"locus YBR231C, strain swc5, stronger effect = lower value",0.956
same,normalized growth,"locus YBR279W, strain paf1, stronger effect = lower value",0.984
same,normalized growth,"locus YCL011C, strain gbp2, stronger effect = lower value",1.01
same,normalized growth,"locus YCL016C, strain dcc1, stronger effect = lower value",1
same,normalized growth,"locus YCL029C, strain bik1, stronger effect = lower value",0.997
same,normalized growth,"locus YCL069W, strain vba3, stronger effect = lower value",1.02
same,normalized growth,"locus YCR088W, strain abp1, stronger effect = lower value",1.02
same,normalized growth,"locus YDL005C, strain med2, stronger effect = lower value",1
same,normalized growth,"locus YDL035C, strain GPR1, stronger effect = lower value",0.973
same,normalized growth,"locus YDL040C, strain nat1, stronger effect = lower value",1.04
same,normalized growth,"locus YDL074C, strain BRE1, stronger effect = lower value",0.852
same,normalized growth,"locus YDL101C, strain DUN1, stronger effect = lower value",0.908
same,normalized growth,"locus YDL134C, strain PPH21, stronger effect = lower value",0.832 (active)
same,normalized growth,"locus YDL185W, strain tfp1, stronger effect = lower value",0.961
same,normalized growth,"locus YDL192W, strain arf1, stronger effect = lower value",0.997
same,normalized growth,"locus YDR001C, strain nth1, stronger effect = lower value",1.02
same,normalized growth,"locus YDR069C, strain doa4, stronger effect = lower value",0.936
same,normalized growth,"locus YDR101C, strain arx1, stronger effect = lower value",1.07
same,normalized growth,"locus YDR137W, strain rgp1, stronger effect = lower value",1.05
same,normalized growth,"locus YDR159W, strain sac3, stronger effect = lower value",1.03
same,normalized growth,"locus YDR162C, strain NBP2, stronger effect = lower value",0.821 (active)
same,normalized growth,"locus YDR195W, strain ref2",1.02
same,normalized growth,"locus YDR297W, strain sur2, stronger effect = lower value",1.01
same,normalized growth,"locus YDR318W, strain mcm21, stronger effect = lower value",0.99
same,normalized growth,"locus YDR334W, strain swr1, stronger effect = lower value",0.991
same,normalized growth,"locus YDR335W, strain msn5, stronger effect = lower value",0.996
same,normalized growth,"locus YDR388W, stronger effect = lower value",0.998
same,normalized growth,"locus YDR392W, strain spt3, stronger effect = lower value",0.991
same,normalized growth,"locus YDR502C, strain sam2, stronger effect = lower value",1.01
same,normalized growth,"locus YEL003W, strain gim4, stronger effect = lower value",1.01
same,normalized growth,"locus YEL037C, strain rad23, stronger effect = lower value",1.02
same,normalized growth,"locus YEL061C, strain CIN8 (second series), stronger effect = lower value",1.02
same,normalized growth,"locus YEL061C, strain CIN8, stronger effect = lower value",0.964
same,normalized growth,"locus YER015W, strain faa2, stronger effect = lower value",0.983
same,normalized growth,"locus YER016W, strain bim1, stronger effect = lower value",1.02
same,normalized growth,"locus YER110C, stronger effect = lower value",0.999
same,normalized growth,"locus YER111C, strain swi4, stronger effect = lower value",0.961
same,normalized growth,"locus YER155C, strain BEM2 (second series), stronger effect = lower value",1.02
same,normalized growth,"locus YER155C, strain BEM2, stronger effect = lower value",1.02
same,normalized growth,"locus YER167W, strain BCK2, stronger effect = lower value",1.04
same,normalized growth,"locus YFR010W, strain ubp6, stronger effect = lower value",0.983
same,normalized growth,"locus YGL078C, strain dbp3, stronger effect = lower value",0.972
same,normalized growth,"locus YGL086W, strain mad1, stronger effect = lower value",0.966
same,normalized growth,"locus YGL173C, strain kem1, stronger effect = lower value",0.985
same,normalized growth,"locus YGL227W, strain vid30, stronger effect = lower value",1.01
same,normalized growth,"locus YGL240W, strain doc1, stronger effect = lower value",1.04
same,normalized growth,"locus YGL248W, strain PDE1, stronger effect = lower value",0.893
same,normalized growth,"locus YGL253W, strain hxk2, stronger effect = lower value",1.01
same,normalized growth,"locus YGR078C, strain PAC10, stronger effect = lower value",0.916
same,normalized growth,"locus YGR135W, strain pre9, stronger effect = lower value",0.946
same,normalized growth,"locus YGR252W, strain gcn5, stronger effect = lower value",0.992
same,normalized growth,"locus YHR013C, strain ard1, stronger effect = lower value",0.987
same,normalized growth,"locus YHR027C, strain rpn1, stronger effect = lower value",0.98
same,normalized growth,"locus YHR030C, strain SLT2, stronger effect = lower value",1
same,normalized growth,"locus YHR079C, strain IRE1 (second series), stronger effect = lower value",1.01
same,normalized growth,"locus YHR079C, strain IRE1, stronger effect = lower value",1.01
same,normalized growth,"locus YHR094C, strain hxt1, stronger effect = lower value",1.01
same,normalized growth,"locus YHR129C, strain ARP1, stronger effect = lower value",0.912 (active)
same,normalized growth,"locus YHR142W, strain chs7, stronger effect = lower value",0.99
same,normalized growth,"locus YHR200W, strain rpn10, stronger effect = lower value",0.976
same,normalized growth,"locus YIL066C, strain RNR3, stronger effect = lower value",0.939
same,normalized growth,"locus YIL073C, strain SPO22, stronger effect = lower value",0.683
same,normalized growth,"locus YIL125W, strain kgd1, stronger effect = lower value",1
same,normalized growth,"locus YIR030C, strain dcg1, stronger effect = lower value",1.01
same,normalized growth,"locus YJL092W, strain hpr5, stronger effect = lower value",1.02
same,normalized growth,"locus YJL095W, strain BCK1 (second series), stronger effect = lower value",1.01
same,normalized growth,"locus YJL095W, strain BCK1, stronger effect = lower value",0.811 and 0.994
same,normalized growth,"locus YJL115W, strain asf1, stronger effect = lower value",1
same,normalized growth,"locus YJL129C, strain trk1, stronger effect = lower value",1.07
same,normalized growth,"locus YJL134W, strain LCB3, stronger effect = lower value",0.992
same,normalized growth,"locus YJL154C, strain vps35, stronger effect = lower value",1.02
same,normalized growth,"locus YJL164C, strain tpk1, stronger effect = lower value",0.991
same,normalized growth,"locus YJL166W, strain qcr8, stronger effect = lower value",0.991
same,normalized growth,"locus YJL168C, strain set2, stronger effect = lower value",0.984
same,normalized growth,"locus YJL187C, strain SWE1 (second series), stronger effect = lower value",0.856 (active)
same,normalized growth,"locus YJR043C, strain POL32, stronger effect = lower value",0.95
same,normalized growth,"locus YJR066W, strain TOR1, stronger effect = lower value",0.913
same,normalized growth,"locus YKL009W, strain mrt4, stronger effect = lower value",1.06
same,normalized growth,"locus YKL068W, stronger effect = lower value",0.983
same,normalized growth,"locus YKL085W, strain MDH1 (second series), stronger effect = lower value",0.977
same,normalized growth,"locus YKL085W, strain MDH1, stronger effect = lower value",0.977
same,normalized growth,"locus YKL160W, strain elf1, stronger effect = lower value",0.983
same,normalized growth,"locus YKR001C, strain vps1, stronger effect = lower value",1.03
same,normalized growth,"locus YKR026C, strain gcn3, stronger effect = lower value",1.01
same,normalized growth,"locus YKR091W, strain srl3, stronger effect = lower value",1.02
same,normalized growth,"locus YLL001W, strain dnm1, stronger effect = lower value",1.01
same,normalized growth,"locus YLL026W, stronger effect = lower value",1.01
same,normalized growth,"locus YLL041C, strain sdh2, stronger effect = lower value",1.03
same,normalized growth,"locus YLR027C, strain aat2, stronger effect = lower value",0.984
same,normalized growth,"locus YLR039C, strain RIC1, stronger effect = lower value",0.916
same,normalized growth,"locus YLR058C, strain SHM2, stronger effect = lower value",0.916
same,normalized growth,"locus YLR102C, strain apc9, stronger effect = lower value",0.998
same,normalized growth,"locus YLR113W, strain HOG1, stronger effect = lower value",1.07
same,normalized growth,"locus YLR221C, strain rsa3, stronger effect = lower value",0.986
same,normalized growth,"locus YLR258W, strain gsy2, stronger effect = lower value",1.02
same,normalized growth,"locus YLR262C, strain YPT6 (second series), stronger effect = lower value",0.979
same,normalized growth,"locus YLR268W, strain sec22, stronger effect = lower value",1.04
same,normalized growth,"locus YLR320W, strain mms22, stronger effect = lower value",0.999
same,normalized growth,"locus YLR330W, strain CHS5, stronger effect = lower value",0.974
same,normalized growth,"locus YLR342W, strain FKS1 (second series), stronger effect = lower value",0.696 (active)
same,normalized growth,"locus YLR342W, strain FKS1, stronger effect = lower value",0.979
same,normalized growth,"locus YLR357W, strain rsc2, stronger effect = lower value",0.907
same,normalized growth,"locus YLR370C, strain arc18, stronger effect = lower value",0.987
same,normalized growth,"locus YLR371W, strain rom2, stronger effect = lower value",0.932
same,normalized growth,"locus YLR384C, strain iki3, stronger effect = lower value",1
same,normalized growth,"locus YLR418C, strain cdc73, stronger effect = lower value",0.963
same,normalized growth,"locus YML016C, strain PPZ1, stronger effect = lower value",0.86 (active)
same,normalized growth,"locus YML032C, strain rad52, stronger effect = lower value",1.07
same,normalized growth,"locus YML120C, strain ndi1, stronger effect = lower value",1.04
same,normalized growth,"locus YML124C, strain tub3, stronger effect = lower value",1.02
same,normalized growth,"locus YMR058W, strain fet3, stronger effect = lower value",0.784 (active)
same,normalized growth,"locus YMR078C, strain ctf18, stronger effect = lower value",1.01
same,normalized growth,"locus YMR125W, strain sto1, stronger effect = lower value",1.05
same,normalized growth,"locus YMR129W, stronger effect = lower value",1.03
same,normalized growth,"locus YMR205C, strain PFK2, stronger effect = lower value",1.02
same,normalized growth,"locus YMR223W, strain ubp8, stronger effect = lower value",0.977
same,normalized growth,"locus YMR231W, strain pep5, stronger effect = lower value",0.995
same,normalized growth,"locus YMR307W, strain GAS1, stronger effect = lower value",0.784
same,normalized growth,"locus YNL067W, strain RPL9B, stronger effect = lower value",0.931
same,normalized growth,"locus YNL071W, strain lat1, stronger effect = lower value",1.01
same,normalized growth,"locus YNL153C, strain GIM3, stronger effect = lower value",0.908
same,normalized growth,"locus YNL183C, strain NPR1, stronger effect = lower value",0.907
same,normalized growth,"locus YNL209W, strain ssb2, stronger effect = lower value",0.958
same,normalized growth,"locus YNL233W, strain BNI4, stronger effect = lower value",0.911
same,normalized growth,"locus YNL248C, strain rpa49, stronger effect = lower value",0.995
same,normalized growth,"locus YNL250W, strain rad50, stronger effect = lower value",0.952
same,normalized growth,"locus YNL271C, strain bni1, stronger effect = lower value",0.988
same,normalized growth,"locus YNL298W, strain CLA4, stronger effect = lower value",0.991
same,normalized growth,"locus YNL307C, strain MCK1, stronger effect = lower value",0.996
same,normalized growth,"locus YNL322C, strain KRE1 (second series), stronger effect = lower value",1.01
same,normalized growth,"locus YNL322C, strain KRE1, stronger effect = lower value",0.902 (active)
same,normalized growth,"locus YNR049C, strain mso1, stronger effect = lower value",1.02
same,normalized growth,"locus YNR052C, strain pop2, stronger effect = lower value",0.954
same,normalized growth,"locus YOL006C, strain TOP1, stronger effect = lower value",0.585
same,normalized growth,"locus YOL012C, strain htz1",0.422
same,normalized growth,"locus YOL147C, strain pex11, stronger effect = lower value",1.01
same,normalized growth,"locus YOR001W, strain rrp6, stronger effect = lower value",0.991
same,normalized growth,"locus YOR061W, strain CKA2, stronger effect = lower value",0.945
same,normalized growth,"locus YOR069W, strain VPS5, stronger effect = lower value",0.953
same,normalized growth,"locus YOR070C, strain gyp1, stronger effect = lower value",0.965
same,normalized growth,"locus YOR080W, strain dia2, stronger effect = lower value",1.01
same,normalized growth,"locus YOR083W, strain WHI5, stronger effect = lower value",0.971
same,normalized growth,"locus YOR106W, strain vam3, stronger effect = lower value",0.985
same,normalized growth,"locus YOR136W, strain idh2, stronger effect = lower value",1.02
same,normalized growth,"locus YOR144C, strain elg1, stronger effect = lower value",1.01
same,normalized growth,"locus YOR184W, strain ser1, stronger effect = lower value",1.09
same,normalized growth,"locus YOR231W, strain MKK1, stronger effect = lower value",1.01
same,normalized growth,"locus YOR265W, strain rbl2, stronger effect = lower value",1
same,normalized growth,"locus YOR270C, strain vph1, stronger effect = lower value",1.05
same,normalized growth,"locus YOR290C, strain snf2, stronger effect = lower value",0.997
same,normalized growth,"locus YOR316C, strain cot1, stronger effect = lower value",0.996
same,normalized growth,"locus YPL051W, strain arl3, stronger effect = lower value",0.929
same,normalized growth,"locus YPL078C, strain atp4, stronger effect = lower value",1.02
same,normalized growth,"locus YPL106C, strain sse1, stronger effect = lower value",0.957
same,normalized growth,"locus YPL240C, strain hsp82, stronger effect = lower value",1.02
same,normalized growth,"locus YPL256C, strain CLN2, stronger effect = lower value",1.02
same,normalized growth,"locus YPR119W, strain clb2, stronger effect = lower value",1.01
same,normalized growth,"locus YPR141C, strain kar3, stronger effect = lower value",0.982
same,normalized growth,"locus YPR163C, strain tif3, stronger effect = lower value",1.01
same,normalized growth,"locus YPR167C, strain met16, stronger effect = lower value",1.01
same,normalized growth,"strain wtn01, stronger effect = lower value",1.02

# Source: PubChem BioAssay AID1159580 (chemical genetic matrix, 2015)
